Screening results: PubChem, Columbia University Molecular Screening Center
In the library only some 1.1% were active in any assay of this set; here they are far more common.
E-sel TNF inh = E-selectin induction blockers in HUVEC – imaging, immunofluorescence, high content, primary screen | HUVEC TNFa-induced E-selectin immunofluorescence | inhibition, % at 2 µM | actives 0.71% (n = 120,000);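 active = inhibition above the batch mean plus 3 SD, and confirmed as a hit on visual image review, cut at about 43% in these data; inconclusive = passes the inhibition cutoff but fails visual image review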;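 note: 0% = TNF-stimulated DMSO wells and 100% = unstimulated control wells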
F-actin modifier = modifiers of F-actin cytoskeleton organization, primary screen, imaging, HUVEC, phalloidin staining, high-content imaging. HUVEC TNFa F-actin phalloidin imaging. inhibition, % at 2 µM. actives 0.18% (n = 91,000). AID 836, 2007;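 active = inhibition above the batch mean plus 3 SD and confirmed as a hit by visual image inspection, cut at about 30% in these data, passing the limit was not always enough; inconclusive = above the inhibition threshold but rejected on visual inspection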
HUVEC tox TNFa = cytotoxicity in TNFa-stimulated HUVEC, primary screen, cytotoxicity control for VCAM1 expression modulator project, imaging, Hoechst nuclei count; HUVEC TNFalpha-stimulated, Hoechst cell count; actives 0.17% (n = 93,000); cell count reduction, % at 2 µM; AID 848, 2007;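 active = cell count reduction exceeding the screen mean by over 5 SD, scaled to untreated wells per plate, cut at about 78% in these data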;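 note: cells counted after 24 h of TNF alpha exposure following the 1 h pretreatment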
VCAM1 TNFa inh = inhibitors of TNFa-induced VCAM1 expression, primary screen, imaging, HUVEC, TNFa stimulus, immunofluorescence; HUVEC TNFa-induced VCAM-1 immunofluorescence, high-content imaging; inhibition, % at 2 µM; actives 0.48% (n = 95,000);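 active = inhibition above the batch mean plus 3 SD, with images confirmed as a hit by eye, cut at about 37% in these data; inconclusive = inhibition above that limit but hit not confirmed in images; inactive = inhibition not above that limit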;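 note: 0% = TNF-stimulated DMSO wells and 100% = unstimulated control wells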
Active calls of the source: *; ? = inconclusive; . = no result shown.

SMILES	E-sel TNF inh	F-actin modifier	HUVEC tox TNFa	VCAM1 TNFa inh
COc1ccc(NC(=S)N2CCN(Cc3ccco3)CC2)c(OC)c1	-10	.	.	.
COc1ccccc1CNC(=O)CSc1nnc2ccc(-c3cccnc3)nn12	84*	.	.	.
CCCCc1c(O)nc(SCC(=O)Nc2ccc3c(c2)CCC3)[nH]c1=O	60*	.	.	.
COc1nc(N)c(S(=O)(=O)c2ccc(C)cc2)cc1C#N	17	-44	-2	-2
COC(=O)c1cc(COC(=O)c2ccc(OC)c(S(=O)(=O)N3CCCC3)c2)oc1C	.	-54	96*	64
COc1ccccc1-n1cnc2cc(NCc3cccs3)ccc21	-9	32*	52	82*
CCCOc1cc(CN2CCCCC2)cc(C(C)=O)c1	12	-4	-1	5
CCC(=O)NC(c1ccc([N+](=O)[O-])cc1)c1c(O)ccc2ccccc12 (configuration not stated)	100*	-31	-8	5
COc1ccc(/C=C/C(=O)Nc2ccc(OC)nc2)cc1	-7	.	.	.
COc1ccc(CCN(C)c2ccc(S(=O)(=O)N3CCCC3)cn2)cc1OC	76*	.	.	.
O=C1NNC(=O)C2C3C=CC(C4CC34)C12 (configuration not stated)	-8	.	-18	10
CCOCC(=O)Nc1c(C(=O)OCC)oc2ccccc12	8	17	-19	3
O=C(O)CCCC(=O)NS(=O)(=O)c1ccc(Cl)cc1	21	4	1	2
O=C(O)C1CCCCN1S(=O)(=O)c1ccc(Cl)s1 (configuration not stated)	7	-12	-4	4
CCOC(=O)N1CCN(C(=S)NC(=O)c2cncc(Br)c2)CC1	89*	.	.	.
COc1ccc(C(=O)CSc2nc3nc(C)cc(C)c3c(=O)[nH]2)cc1OC	8	20	-9	4
COc1cc(S(=O)(=O)NC2CCCCC2C)ccc1Cl (configuration not stated)	51*	1	3	19
COc1ccc(N(CC(=O)Nc2ccc3c(c2)OCO3)S(C)(=O)=O)c(OC)c1	64*	-14	-10	6
O=C(OCn1ncc(Cl)c(Cl)c1=O)c1cccc(C(F)(F)F)c1	71*	-14	-5	24
C=CCn1c(SC(C)C#N)nc2sc(CC)cc2c1=O (configuration not stated)	-23	.	.	.
Cc1ccccc1C(=O)Nc1ccccc1C(=O)N/N=C\c1ccco1	-18	-13	0	14
COc1ccc(CNC(=O)C2CCCN(S(=O)(=O)c3c(C)n[nH]c3C)C2)cc1 (configuration not stated)	18	.	-18	10
COc1ccc(CCNC(=O)CSc2ccsc2[N+](=O)[O-])c(OC)c1	7	.	.	.
Nc1nnnn1/N=C/C(Br)=C/c1ccccc1	34	23	4	54*
CCOC(=O)c1cc2c(nc1C)-c1cc(Cl)cc(Cl)c1OC2O (configuration not stated)	4	.	.	.
SMILES	E-sel TNF inh	F-actin modifier	HUVEC tox TNFa	VCAM1 TNFa inh
Cc1cc2nc(-c3ccc(SCc4ccc(C#N)cc4)nc3)[nH]c2cc1C	90*	-9	5	-6
COc1ccc(-n2nnnc2-c2cnc(N3CCCC3)nc2C(F)(F)F)cc1	100*	6	-8	-1
COc1ccc(S(=O)(=O)N2CCC(N3CCN(c4ccccc4)CC3)CC2)cc1	-16	-3	-28	20
COc1cc(/C=C/C(=O)N2CCCN(C(=O)/C=C/c3cc(OC)c(OC)c(OC)c3)CC2)cc(OC)c1OC	5	.	.	.
Cc1cc(OCc2ccc(F)cc2)nc(-c2ccccc2O)n1	.	-18	80*	95*
O=C(NC(=S)Nc1ccccc1O)c1ccc(-c2ccc(Cl)cc2)o1	-33	-3	-40	17
O=C(OCn1ncc(Cl)c(Cl)c1=O)c1ccc(F)cc1	100*	17	4	11
COc1ccc(Br)cc1CN(C)CC(=O)Nc1c(Cl)cccc1Cl	68*	.	.	.
CCCOC(=O)C1C2C=C[C@]3(CN(CCc4ccccc4)C(=O)[C@H]13)O2 (some centres not stated)	.	6	82*	93*
O=C(CSc1nnc(-c2cccs2)n1-c1ccccc1)N1CCOCC1	-9	12	-10	4
Cc1ccccc1NC(=O)c1ccccc1NC(=O)c1ccco1	-20	-9	-17	16
COc1ccc(S(=O)(=O)Cc2ccc(C(=O)NC3CCCC3)o2)cc1	.	-1	-12	4
CCOP(=O)(O)c1ccccc1OCCCCCOc1ccccc1P(=O)(O)OCC	5	18	6	-14
O=Cc1ccc(OCc2ccccn2)cc1	45*	15	-26	-1
CCN1C=CC2=C(C#N)C(N)C(C#N)(C#N)C(c3ccccc3C(F)(F)F)C2C1 (configuration not stated)	-1	8	-30	-6
